Reference: article PMC4552634, “A New Set of Chemical Starting Points with Plasmodium falciparum Transmission-Blocking Potential for Antimalarial Drug Discovery” (PLoS ONE, 2015)
Like-named read-outs stand apart in the source and are kept apart here. In all, about 13,000 compounds went through this assay and about 3,200 (25%) showed an effect of 50% or more. This is one part of the list.

System: P. falciparum stage V gametocytes
Design: BacTiter-Glo ATP luminescence viability of purified stage V gametocytes in 384-well plates, per cent inhibition versus DMSO
Conditions: 48 h, 5 µM, inhibitor

Row | Structure (SMILES) | % Inhibition | % Inhibition (% Inhibition)
1 | CNC(=O)c1ccc2nc(C3CC3)n(CC3CCN(S(=O)(=O)c4cccc(Cl)c4)CC3)c2c1 [TCMDC-136189] | 88.15% | 
2 | Cc1noc(-c2ccc(O)cc2O)c1-c1ccc2c(c1)OCCCO2 [TCMDC-124197] | 16% | 
3 | O=C(Nc1ccc(S(=O)(=O)N2CCCCC2)cc1)c1cc(-c2ccccc2O)n[nH]1 [TCMDC-124310] | -14.76% | 
4 | O=C(NCCCCN1CCN(c2nsc3ccccc23)CC1)c1ccccc1C(=O)NCCCCN1CCN(c2nsc3ccccc23)CC1 [TCMDC-137241] | 54.48% | 
5 | CNc1ccc(CNCc2cccc(-c3ccc(-c4nc5ccccc5[nH]4)cc3)c2)cc1.O=C(O)C(F)(F)F [TCMDC-132986] | 13.98% | 
6 | O=C(Nc1ccc(Br)cc1)N(CCN1CCOCC1)CC(O)COCc1ccc(F)cc1 (stereo not drawn) [TCMDC-141489] | 29.66% | 
7 | CC(C)(C)c1ccc(-c2cc3c(ccc4nc(N)nc(N)c43)[nH]2)cc1 [TCMDC-137977] | 117.8% | 
8 | COc1cc2nc(N(C)C)nc(Nc3ccc4c(cnn4Cc4ccccc4)c3)c2cc1OC [TCMDC-138082] | 11.6% | 
9 | C=CCc1cc(C2CCN(CCCCNC(=O)c3ccc(-c4ccc(C#N)cc4)cc3)CC2)c(OCC(N)=O)c2c1CCCC2 [TCMDC-135625] | -14.83% | 
10 | Cc1cc(C(=O)Nc2ccc3c(c2)CCN3C2CCN(Cc3ccc(O)cc3)C2)no1 (stereo not drawn) [TCMDC-135078] | -0.5259% | 
11 | c1ccc(Nc2nc(-c3ccccn3)cs2)nc1 [TCMDC-124275] | 108.4% | 
12 | O=C(CCc1c[nH]cn1)Nc1cccc(-c2ccc(-c3nc4cc(F)ccc4[nH]3)s2)c1 [TCMDC-132160] | 19.34% | 
13 | CCOc1cc(C(=O)NCCCN2CCCCC2C)ccc1-c1nc2ccc(Cl)cc2[nH]1 (stereo not drawn) [TCMDC-140915] | 4.733% | 
14 | CC(=O)N1N=C(c2ccc(Cl)cc2)Sc2c1nc(-c1ccccc1)n2C(C)=O [TCMDC-124899] | 80.4% | 
15 | Cc1ccc(N2C(N)=NC(N)=NC2(C)C)cc1Cl [TCMDC-137708] | -11.46% | 
16 | FC(F)(F)c1ccc2[nH]c(-c3ccc(-c4ccc(CN5CCN(c6ccncc6)CC5)cc4)s3)nc2c1.O=C(O)C(F)(F)F [TCMDC-132920] | -8.718% | 
17 | CCN(CCCN1CCCCC1)c1cc(C)nc(Nc2ccc(C)cc2C)n1 [TCMDC-132445] | 14.07% | 
18 | Cc1cccc2nc(-c3ccc(-c4ccc(NC(=O)c5cncn5C)cc4)s3)[nH]c12 [TCMDC-137067] | 9.475% | 
19 | N=C(N)c1ccc(-c2cc(-c3cccc(C(=N)N)c3)on2)cc1 [TCMDC-137264] | 7.482% | 
20 | CCCCN=C(N)Nc1ccc(OCCCOc2ccc(NC(N)=NCCCC)cc2)cc1 [TCMDC-137616] | 55.77% | 
21 | Cc1ccc2nc(C)cc(NN=Cc3cccc(F)c3)c2c1 [TCMDC-142066] | 30.79% | 
22 | COc1ccccc1CNc1ncc(-c2ccsc2)c(-c2nccs2)n1 [TCMDC-125376] | 13.46% | 
23 | O=C(NCCNc1ccnc(NCc2ccc(F)cc2)n1)c1cc2ccccc2s1 [TCMDC-133646] | -28.02% | 
24 | COc1cccc(CN2CCCC(CCC(=O)Nc3ccc(C(F)(F)F)cc3)C2)c1O (stereo not drawn) [TCMDC-124616] | -32.93% | 
25 | O=S(=O)(Nc1cc2c(cc1OCCCN1CCCCC1)CCNCC2)c1ccc(-c2ccc(Cl)cc2)cc1 [TCMDC-141753] | 106.2% | 

Row | Structure (SMILES) | % Inhibition | % Inhibition (% Inhibition)
26 | C[C@H](Cc1ccc(OCCNC[C@H](O)c2cccc(Cl)c2)cc1)NC[C@H](O)c1ccc(Cl)c(Cl)c1 [TCMDC-131547] | 69.99% | 
27 | O=C(Nc1ccc2c(c1)OCO2)NC1CCN(c2ccnc(Nc3ccc(F)cc3)n2)C1 (stereo not drawn) [TCMDC-133605] | -89.44% | 
28 | c1cncc(CNc2ncc(-c3ccsc3)c(-c3nccs3)n2)c1 [TCMDC-125368] | 23.89% | 
29 | CCC(C)NS(=O)(=O)c1ccc2nc(Nc3cccc(SC)c3)n(C(C)C(C)C)c2c1 (stereo not drawn) [TCMDC-136237] | -59.9% | 
30 | O=C(Nc1ccc(-c2ccccc2)cc1)Nc1ccc2c(c1)CCNCC2 [TCMDC-133729] | 60.87% | 
31 | COc1ccc2ncc(F)c(CCN3CC(O)C(CNCc4nc5c(cc4Cl)OCC(=O)N5)C3)c2n1 (stereo not drawn) [TCMDC-136079] |  | 2.766%
32 | Cn1cncc1-c1ccc2ncnc(Nc3ccc(OCc4ccccc4)cc3)c2c1 [TCMDC-137504] | -32.31% | 
33 | CCN(CC)CCN(Cc1ccc(-c2ccc(C(F)(F)F)cc2)cc1)C(=O)Cn1c(CCc2ccc(F)cc2)nc(=O)c2sccc21 [TCMDC-140779] | 90.56% | 
34 | CC1(C)CCCC(=Cc2ccc(Br)cc2)C1(O)Cn1ccnc1 (stereo not drawn) [TCMDC-125214] | 19.91% | 
35 | CCCC1N=C(N)N=C(N)N1c1ccc(OC)cc1 (stereo not drawn) [TCMDC-131295] | -30.41% | 
36 | COc1ccc2nccc([C@@H](O)CN3CCC(NCc4ccc5sc(=O)[nH]c5c4)CC3)c2c1 [TCMDC-141199] | 32.68% | 
37 | CC1CCCCN1S(=O)(=O)c1ccc(NC(=O)c2cc(-c3ccccc3O)n[nH]2)cc1 (stereo not drawn) [TCMDC-125855] | -44.79% | 
38 | O=C(C=Cc1ccc(Cl)c(Cl)c1)NCCCCCN1CCC(CCCNC(=O)c2sc3ccccc3c2Cl)CC1 [TCMDC-139573] | 86.01% | 
39 | Cc1ccccc1CN1CCCN(Cc2ccc(C(=O)Nc3ccc(Cl)cc3)cc2)CC1 [TCMDC-136402] | -5.846% | 
40 | Cc1cc(N(C)CCN(C)C)nc(Nc2ccc(Cl)cc2)n1 [TCMDC-137008] | 22.54% | 
41 | Cn1cncc1C(=O)Nc1ccc(-c2cccc(-c3nc4ccc(C(F)(F)F)cc4[nH]3)c2)cc1 [TCMDC-137062] | -23.24% | 
42 | Nc1nc(-c2ccccn2)nc(-n2nc(-c3cccc(C(F)(F)F)c3)cc2N)n1 [TCMDC-134026] | 76.36% | 
43 | CC(C)(C)OC(=O)Nc1cccc(-c2csc(N=C(N)N)n2)c1 [TCMDC-139458] | -7.948% | 
44 | COc1ccc(Br)cc1/C=C/C(=O)Nc1cccc(C2CCCN(C)C2)c1 (stereo not drawn) [TCMDC-133710] | 13.98% | 
45 | COc1ccc(Nc2nccc(NCCNC(=O)c3cc4ccccc4s3)n2)cc1 [TCMDC-133643] | 10.68% | 
46 | O=C(Nc1cccc(N2CCC(NCCCn3ccnc3)CC2)c1)c1cccc(C(F)(F)F)c1 [TCMDC-124663] | 36.86% | 
47 | Fc1c(CNCC2CCN(CC3CCCCC3)CC2)cccc1C(F)(F)F [TCMDC-141348] | 4.763% | 
48 | O=C(CSc1nccn1Cc1ccco1)Nc1cc(C(F)(F)F)ccc1Cl [TCMDC-125134] | 10.58% | 
49 | CC(=O)Nc1ccc(CN2CCC(N(C)c3cc(NC(=O)c4cccs4)ccn3)CC2)cc1 [TCMDC-134971] | -6.674% | 
50 | COc1ccc(NC(=O)/C=C/c2ccc(Cl)c(Cl)c2)cc1N1CCN(C)CC1 [TCMDC-139042] | -34.01% | 

Row | Structure (SMILES) | % Inhibition | % Inhibition (% Inhibition)
51 | CCOC(=O)C(=O)N1c2ccc(OCC)cc2-c2c(ssc2=S)C1(C)C [TCMDC-124090] | -28.77% | 
52 | CCC[C@@H]([C@@H](CC(C)C)C(=O)N[C@@H](CCCCNC(=O)OCc1ccccc1)C(=O)Nc1ncccn1)N(O)C=O [TCMDC-137323] | 42.47% | 
53 | Cc1cc(Oc2cc(NC(=O)c3sc4ncn(Cc5ccccc5F)c(=O)c4c3C)cc([N+](=O)[O-])c2)ccc1Cl [TCMDC-125704] | 16.56% | 
54 | CN(C)c1ccc(NC(=O)Nc2ccnc3ccccc23)cc1Br [TCMDC-139316] | -21.1% | 
55 | O=C(/C=C/c1ccc(Cl)c(Cl)c1)NCCCCCCN1CCCN(C(=O)Nc2cc(F)cc(F)c2)CC1 [TCMDC-135941] | 5.109% | 
56 | CCCCNc1c(CC)c(C)c(C#N)c2nc3ccccc3n12 [TCMDC-125729] | 72.07% | 
57 | COCCCNC(=O)C1CCN(C(c2ccc(Cl)cc2)c2ccc(Cl)cc2)CC1 [TCMDC-135521] | -10.75% | 
58 | COc1ccc2nc(C)cc(Nc3ccc(Oc4ccc5ccccc5c4)c(Cl)c3)c2c1 [TCMDC-124209] | -14.35% | 
59 | N#CCCN1CCN(Cc2ccc(-c3ccc(-c4nc5ccc(F)cc5[nH]4)s3)cc2)CC1 [TCMDC-133861] | -54.51% | 
60 | O=C(C=Cc1ccc(Cl)c(Cl)c1)NCCCCCN1CCC(CCNC(=O)c2ccc3c(c2)OCO3)CC1 [TCMDC-139568] | 96.26% | 
61 | Cc1cccc2nc(-c3cccc(-c4cccc(CNCCN5CCNCC5)c4)c3)[nH]c12 [TCMDC-132873] | 108% | 
62 | O=c1cc(NC[C@H]2CCC[C@@H]2NCc2cc(Br)cc(Br)c2)[nH]c2ccccc12 [TCMDC-139655] | -0.8474% | 
63 | COc1ccc2nc(C)cc(NN=Cc3ccccc3F)c2c1 [TCMDC-142083] | 38.04% | 
64 | Cc1cc(OCCCN2CCN(CCN3CCOCC3)CC2)ccc1NC(=O)COc1ccc(Cl)cc1C(=O)c1cc(Cl)cc(C#N)c1 [TCMDC-135999] | 30.59% | 
65 | Cc1ccc(C(=O)NC2C(=O)NC2c2ccccc2)c(C)c1 (stereo not drawn) [TCMDC-131386] | 4.246% | 
66 | FC(F)(F)c1ccc2nc(-c3ccc(-c4ccc(CN5CCN(c6ccncc6)CC5)cc4)cc3)[nH]c2c1 [TCMDC-132915] | -1.262% | 
67 | CCNc1cc(C(=O)N[C@@H](Cc2ccccc2)[C@H](O)CNC23CC4CC(CC(C4)C2)C3)cc(N2CCCCS2(=O)=O)c1 [TCMDC-135352] | 40.45% | 
68 | COC(=O)CCn1c(C2CCN(CC3CCC(NC(=O)/C=C/c4ccc(Cl)c(Cl)c4)CC3)CC2)nc2ccccc21 (stereo not drawn) [TCMDC-140309] | -7.996% | 
69 | O=C(Cc1ccccn1)Nc1cccc(-c2cccc(-c3nc4ccc(C(F)(F)F)cc4[nH]3)c2)c1 [TCMDC-132177] | -14.6% | 
70 | N#Cc1ccc2c(c1)CCN(CCC1CCC(NC(=O)/C=C/c3ccc(F)c4ccccc34)CC1)CC2 (stereo not drawn) [TCMDC-139664] | -16.56% | 
71 | FC(F)(F)c1cccc(Nc2nc(-n3ccnc3)nc(-n3ccnc3)n2)c1 [TCMDC-123871] | 5.028% | 
72 | O=C(NCCN1CCCCC1)N1CCCN(c2ncnc3cc(-c4ccccc4)sc23)CC1 [TCMDC-134392] | 3.881% | 
73 | COc1ccc2nccc([C@@H](O)CN3CCC(NCC4COc5ccccc5O4)CC3)c2c1 (stereo partly drawn) [TCMDC-140733] | 86.29% | 
74 | Cc1cnc(C(=O)Nc2cccc(-c3ccc(-c4nc5ccc(F)cc5[nH]4)cc3)c2)cn1 [TCMDC-137029] | 23.15% | 
75 | COc1ccc(NC(=O)Nc2ccc(Nc3nc(C)cc(N(C)C)n3)cc2)cc1 [TCMDC-124960] | 1.588% | 
